An excerpt weighted towards active compounds, which were near 3.1% of everything screened.
pS6 MEF inh: Acumen qHTS Assay for Inhibitors of the mTORC1 Signaling Pathway in MEF (Tsc2-/-, p53-/-) Cells: Sytravon. Tsc2-/- p53-/- MEF, phospho-rpS6 immunofluorescence/PI, 24 h. Potency, µM (titrated, usually from 38.3 µM), for the others: at the top dose activity change, negative = inhibition, most hits filed as inhibitors. 44,000 compounds, 0.78% hits;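 note: potency is the fitted concentration of half-maximal effect; plate controls were DMSO for no effect and rapamycin for full effect; nearly all actives have a fitted effect of over 50% in size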
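Compounds act on Tsc2-/-, p53-/- fibroblasts carrying an empty vector for 24 h before fixation and dual staining for phospho-S6 and DNA (propidium iodide). Values are percentages of cells above a rapamycin-defined pS6/PI threshold.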
S16 viability: Cell viability qHTS assay in S16 Pmp22-F2sN cells. AID 1508642, 2021. Potency, µM (series often up to 57.5 µM), inactives show at the highest dose activity change, negative = cytotoxicity, most hits filed as cytotoxic. 43,000 compounds, 0.48% hits. S16 Pmp22-F2sN Schwann cells viability, CellTiter-Glo, 24 h; note: potency is the fitted concentration of half-maximal effect; % is set by controls: 0 for no effect and ±100 for the full control effect; nearly all actives have a fitted effect of over 65% in size
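CellTiter-Glo counter-screen, qHTS, 1536-well. Cells: S16(c9) Pmp22-F2sN, 500-1,000/well in DMEM + 10% FBS. Cpd 23 nL pin transfer, 24 h, 37C/5% CO2. Read: luminescence, CCD imager.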
p53null 32C kill: qHTS Screen for Compounds that Selectively Target Cancer Cells with p53 Mutations: Cytotoxicity of p53 Null Cells at the Permissive Temperature | H1299-neo p53 null cells, ATP luminescence, 24 h, 32C | Potency, µM (series often up to 46.1 µM), without a hit: top-dose activity change, negative = cytotoxicity, actives largely listed as cytotoxic | 55,000 compounds, 0.62% hits;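 note: potency is the fitted concentration of half-maximal effect; 0% = DMSO only and -100% = full killing by 100 µM tamoxifen; nearly all actives have a fitted effect of over 55% in size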
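H1299-neo, 600 cells/well; overnight 37C; cpd up to 46 uM, 24 h at 32C; ATPlite luminescence after 20 min RT; normalized to DMSO (0%) and tamoxifen 100 uM (100% kill); Hill-fit AC50.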
SKOV3 invasion: Primary qHTS assay for Inhibitors of ovarian cancer metastasis using an organotypic tumor microenvironment (TME) model; AID 1963576, 2024; Potency, µM (titrated, usually from 45.8 µM), for inactives: at the highest dose activity change, negative = inhibition, usual class: inhibitors; SKOV3ip1-GFP adhesion/invasion on 3D omental model, fluorescence; 46,000 compounds, 0.1% hits;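 note: potency is the fitted concentration of half-maximal effect; plate controls were DMSO wells for no effect and tomatine positive control wells for full effect; nearly all actives have a fitted effect of over 65% in size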
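qHTS, 4-pt dose (0.36-46 umol/L); SKOV3ip1-GFP, 1,200 cells/well, no FBS; primary omental fibroblast/mesothelial co-culture 48 h pre-grown; 2 h RT + 16 h 37 C; PBS wash, 4% PFA; GFP count 488/509 nm.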
p53null 39C tox: qHTS Screen for Compounds that Selectively Target Cancer Cells with p53 Mutations: Cytotoxicity of p53 Null Cells at the Nonpermissive Temperature. AID 904, 2007. Potency, µM (doses to about 46.1 µM), inactives show top-dose activity, negative = cell killing, actives largely listed as cytotoxic. 55,000 compounds, 0.97% hits. H1299 p53-null (neo) cells, 39C, ATPlite viability, 24 h;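 note: potency is the fitted concentration of half-maximal effect; 0% = DMSO only and -100% = full killing by 100 µM tamoxifen; nearly all actives have a fitted effect of over 50% in size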
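Concentration-response (up to 46 uM) was run for 24 h at the nonpermissive 39C on H1299-p53A138V or H1299-neo cells. ATP content was measured with ATPlite luminescence. AC50 values were Hill-modeled after normalizing between DMSO and 100 uM tamoxifen killing.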
PMP22 txn prim: Cell-based coincidence reporter assay to measure PMP22 gene transcription in S16 Pmp22-F2sN cells - Primary screen | S16 Pmp22-F2sN Schwann cells (luciferase reporters placed in the Pmp22 gene), FLuc/NLuc coincidence luminescence, 24 h | Potency, µM (titrated, usually from 57.5 µM), for inactives: at the highest dose activity change, negative = inhibition, usual class: inhibitors | 43,000 compounds, 2% hits; active = clear falling dose curves in both reporters; inconclusive = both reporters move, but less clearly or upward; inactive = either reporter flat; the % is the NLuc reporter signal; note: potency is the fitted concentration of half-maximal effect; % is set by controls: 0 for no effect and ±100 for the full control effect
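Transcriptional readout in edited S16(c9) cells: two luciferases reported from the Pmp22 locus, measured in turn after 24 h compound incubation.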
NLuc sat counter: Biochemical NLuc saturation counterscreen for small molecule modulators of PMP22 gene expression - Nano-Glo assay; shares compounds with PMP22 txn prim; Secreted NLuc enzyme (filtered S16 cell medium), Nano-Glo luminescence; Potency, µM (doses to about 57.5 µM), for the others: at the top dose activity change, negative = inhibition, usual class: inhibitors; 690 compounds, 4% hits; AID 1508638, 2021; note: potency is the fitted concentration of half-maximal effect; % is set by controls: 0 for no effect and ±100 for the full control effect
NLuc Km ctr: Biochemical coelenterazine-based NLuc counterscreen for small molecule modulators of PMP22 gene expression - Km assay. 690 compounds, 5% hits. shares compounds with PMP22 txn prim. secreted NLuc enzyme, coelenterazine luminescence, Km conditions. Potency, µM (top dose mostly 57.5 µM), for the others: at the top dose activity change, negative = inhibition, most hits filed as inhibitors; note: potency is the fitted concentration of half-maximal effect; % is set by controls: 0 for no effect and ±100 for the full control effect
FLuc counter: Biochemical FLuc counterscreen for small molecule modulators of PMP22 gene expression; shares compounds with PMP22 txn prim; 690 tested, under 10 active; purified P. pyralis FLuc, luminescence, 10 min; Potency, µM (highest dose often 57.5 µM), for the others: at the top dose activity, negative = inhibition, usual class: inhibitors; note: % of control where 0% means no effect
Target sequence (P08659 whole entry, looked up): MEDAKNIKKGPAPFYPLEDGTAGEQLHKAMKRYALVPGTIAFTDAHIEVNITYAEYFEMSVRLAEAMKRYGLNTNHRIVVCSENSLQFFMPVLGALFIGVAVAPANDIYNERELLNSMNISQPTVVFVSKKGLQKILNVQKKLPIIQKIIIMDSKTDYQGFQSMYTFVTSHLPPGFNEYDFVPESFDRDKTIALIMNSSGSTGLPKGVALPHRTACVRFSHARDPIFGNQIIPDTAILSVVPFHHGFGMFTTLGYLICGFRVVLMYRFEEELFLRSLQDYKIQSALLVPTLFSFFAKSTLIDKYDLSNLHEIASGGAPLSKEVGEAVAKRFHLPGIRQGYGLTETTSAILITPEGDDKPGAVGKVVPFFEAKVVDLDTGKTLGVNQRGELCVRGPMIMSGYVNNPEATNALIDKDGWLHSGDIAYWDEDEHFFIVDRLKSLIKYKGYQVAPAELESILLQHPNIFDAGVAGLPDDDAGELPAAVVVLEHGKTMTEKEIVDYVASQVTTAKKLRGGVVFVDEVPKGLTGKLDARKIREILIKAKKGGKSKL
S16 F2sN tox cnf: Cell viability qHTS assay in S16 Pmp22-F2sN cells - Confirmatory screen; shares compounds with PMP22 txn prim; S16 Schwann cells viability, CellTiter-Glo ATP luminescence, 24 h; Potency, µM (doses to about 57.5 µM), inactives show at the highest dose activity change, negative = viability loss, most hits filed as cytotoxic; 690 compounds, 7% hits; AID 1508641, 2021; note: potency is the fitted concentration of half-maximal effect; % is set by controls: 0 for no effect and ±100 for the full control effect
PMP22 txn cnf: Cell-based coincidence reporter assay to measure PMP22 gene transcription in S16 Pmp22-F2sN cells - Confirmatory screen; S16 Schwann cells Pmp22-F2sN, dual luciferase, 24 h; 690 compounds, 22% hits; Potency, µM (titrated, usually from 57.5 µM), without a hit: at the top dose activity change, negative = inhibition, usual class: inhibitors; AID 1508646, 2021; shares compounds with PMP22 txn prim; active = clear falling dose curves in both reporters; inconclusive = both reporters move, but less clearly or upward; inactive = either reporter flat; the % is the FLuc reporter signal; note: potency is the fitted concentration of half-maximal effect
PMP22 HiBiT cnf: Cell-based HiBiT reporter assay to measure PMP22 protein expression in S16 Pmp22-HiBiT cells - Confirmatory screen; S16 Schwann cells Pmp22-HiBiT, luminescence, 48 h; shares compounds with PMP22 txn prim; Potency, µM (series often up to 27.9 µM), for inactives: top-dose activity change, negative = inhibition, actives largely listed as inhibitors; 95 tested, under 10 active
Target sequence (P25094 whole entry, looked up): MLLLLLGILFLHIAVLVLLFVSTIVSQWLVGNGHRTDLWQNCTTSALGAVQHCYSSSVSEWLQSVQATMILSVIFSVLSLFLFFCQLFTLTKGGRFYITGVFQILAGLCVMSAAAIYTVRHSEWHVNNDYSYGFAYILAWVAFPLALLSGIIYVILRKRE
Active calls of the source: *; i = inactive; ? = inconclusive; . = not tested or not shown; [ ] = another dose, or the depositor's remark. Unless noted, calls come from the whole dose curve; as a rule, active = well fitted curve in the direction sought with a large enough effect; inconclusive = small, poorly fitted or top-dose-only effect, or another doubt; inactive = no such curve, though single readings can be large; an effect the other way counts as inactive or inconclusive.

SMILES | pS6 MEF inh | S16 viability | p53null 32C kill | SKOV3 invasion | p53null 39C tox | PMP22 txn prim | NLuc sat counter | NLuc Km ctr | FLuc counter | S16 F2sN tox cnf | PMP22 txn cnf | others
Cc1ccc2nc(NC(=O)CSc3nc4c(c(=O)n3-c3ccccc3)SCC4)sc2c1 | . | . | . | -5.4% | . | . | . | . | . | . | .
CCOc1ccc(NC(=O)NC(C)c2c(-n3cccc3)sc3c2CCN(CC)C3)cc1 (configuration not stated) | -9.0% | -19.5% | 0.7% | i | -5.1% | 14.5µM* | ? | -19.6% | 3.9% | -19.8% | -28.4%
COc1ccc2c(c1)-c1nc(NC(=O)c3cc(Cl)ccc3OC)sc1CC2 | 3.4% | -2.9% | -5.6% | -7.1% | -25.1% | 17µM* | -14.7% | -9.2% | 2.0% | ? | ?
Cc1ccccc1CNC(=O)C1CCCN(c2nnc(-n3c(C)ccc3C)s2)C1 (configuration not stated) | -9.6% | ? | 6.6% | 13.1% | -0.3% | 15.6µM* | -10.1% | ? | -0.2% | 6.8% | -36.7%
CCOCCCNC(=O)c1cc2c(=O)n(C)c3ccccc3c2n1C | -11.7% | 0.5% | 3.1% | i | -16.5% | ? | . | . | . | . | .
COC(=O)COc1ccc(-c2nnc(Nc3ccc(O)cc3)c3ccccc23)cc1 | ? | ? | 20.3% | 2.51µM* | 0.0% | 11.2µM* | 12.2µM* | 10.9µM* | -16.4% | -18.7% | ?
CCn1c(=O)cc(SCC(=O)Nc2ccc(C)c(F)c2)c2ccccc21 | 7.0% | -0.5% | 6.2% | 0.7% | -12.9% | -7.7% | . | . | . | . | .
O=C(CSc1c2c(nc3ccc(Cl)cc13)CCCC2)N1CCN(c2cccc(Cl)c2)CC1 | -18.6% | -12.2% | 28.2% | -8.8% | 21.7% | 20µM* | -7.6% | -1.2% | 0.3% | 16.8% | ?
CNC(=O)c1cccc(-c2ccc3c(N4CCOC[C@H]4C)nc(N4CCOC[C@H]4C)nc3n2)c1 | . | . | . | -16.9% | . | . | . | . | . | . | .
O=C(Nc1cccc(Br)c1)c1cc(-c2ccc3c(c2)OCCO3)on1 | -3.3% | 5.3% | ? | -7.2% | ? | -10.8% | . | . | . | . | .
Cc1cc(C)c(NC(=O)Cn2c(=O)n(Cc3ccco3)c(=O)c3ccc(C(=O)NC4CCCC4)cc32)c(C)c1 | -6.7% | 13.6% | 1.0% | -6.6% | -4.2% | 5.04µM* | -13.4% | 8.0% | -17.3% | 21.7µM* | 12.2µM* | PMP22 HiBiT cnf=17.4%
CNC(=O)c1ccc(N2C(=S)N(c3cnc(C#N)c(C(F)(F)F)c3)C(=O)C23CCC3)cc1F | . | . | . | -6.1% | . | . | . | . | . | . | .
COc1ccc(NC(=O)Cn2c(=O)n(-c3cccc(C)c3)c(=O)c3c2c2cc(C)ccc2n3C)cc1Cl | -3.1% | 10.7% | -7.2% | 0.3% | -3.6% | 15.2µM* | -2.0% | 2.0% | 2.1% | 0.1% | ?
Cc1ccc(Cl)cc1NC(=O)CN1C(=O)c2cccc3cccc1c23 | -5.4% | 9.5% | 6.8% | 4.7% | -9.3% | ? | . | . | . | . | .
COc1ccc(N(CC(=O)Nc2cc(OC)cc(OC)c2)S(=O)(=O)c2c(C)noc2C)cc1 | -0.6% | -20.4% | 18.5% | i | 7.1% | ? | . | . | . | . | .
CCC(Sc1nc2ccccc2c2nc(-c3ccccc3)nn12)C(=O)Nc1cccc(OC)c1 (configuration not stated) | -0.3% | ? | -6.7% | -1.0% | -2.9% | 13.4µM* | -3.0% | -3.3% | -2.8% | -24.7% | 14.5µM* | PMP22 HiBiT cnf=?
CCCCCNC(=O)N1CCC(CN(Cc2ccc(Cl)cc2)Cc2ccc([N+](=O)[O-])s2)C1 (configuration not stated) | . | . | . | 12.1% | . | . | . | . | . | . | .
Cc1cccc(N(C)S(=O)(=O)c2ccc(-c3cc(C)no3)s2)c1 | -18.8% | -16.9% | 14.7% | i | ? | 7.61µM* | ? | ? | -12.0% | -14.2% | ?
CCNC(=O)Nc1ccc(-c2nc3c(c(N4CCOC[C@H]4C)n2)CCN(C2COC2)C3)cc1 | . | . | . | -5.0% | . | . | . | . | . | . | .

Assay outcomes deposited in PubChem by National Center for Advancing Translational Sciences (NCATS).
